Reference: PubChem BioAssay (NCATS)
Records with an inconclusive call do not appear. The source made the active and inactive calls. Unless noted, calls follow the shape of the dose curve; as a rule, active = well fitted curve in the direction sought with a large enough effect; inconclusive = small, poorly fitted or top-dose-only effect, or another doubt; inactive = no such curve, though single readings can be large; an effect the other way counts as inactive or inconclusive.

Columns and labels:
[1] = target: Lysosomal acid glucosylceramidase (Homo sapiens) (UniProt P04062); test: Glucocerebrosidase-p2 (AID 348; in the data active = potency below about 10 µM; also: potency is read from the fitted curve at half-maximal effect); conditions: purified GBA, blue fluorogenic substrate, 40 min
In short: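 Compounds titrated from 0.6 nM upwards against 0.2 nM enzyme in pH 5.9 citric acid/KH2PO4, taurocholate, tween-20; blue fluorogenic substrate 80 uM, 40 min room temperature, stopped and read Ex 365/Em 440 for AC50.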

[2] = AP1 Signaling Pathway (AID 357; active = well fitted curve in either direction with a large enough effect, not every such curve was filed as active;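 also: ME-180 reporter cells stimulated with EGF at its EC50 level; % is scaled to controls: 0 for no effect and ±100 for the full control effect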); conditions: ME-180 AP-1-bla reporter, EGF-induced, beta-lactamase ratio, 5 h; at 7.69 µM (top of the series) unless noted
In short: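 In this screen, ME-180 cells in Opti-MEM with 0.5% dialyzed FBS received EC50 EGF and compound titrations for 5 h. AP-1 reporter beta-lactamase was detected via CCF4 ratio, giving AC50 for positive and negative modulators.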

[3] = target: Cytochrome P450 1A2 (Homo sapiens) (UniProt P05177); test: p450-cyp1a2 (AID 410; calls by dose curve; also: potency is read from the fitted curve at half-maximal effect); conditions: recombinant CYP1A2, luciferin-ME demethylation, luminescence; series mostly up to 57 µM
In short: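 Inhibition was calculated relative to 57 uM furafylline (full inhibition). The reaction used human CYP1A2 at 20nM with Luciferin-ME at its Km, 100uM, driven by an NADPH-regenerating system for 60 min at room temperature.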

[4] = NFAT Signaling Pathway (AID 444; active = well fitted curve in either direction with a large enough effect, not every such curve was filed as active;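 also: carbachol stimulus at about its EC50 of 1 µM final; % is scaled to controls: 0 for no effect and ±100 for the full control effect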); conditions: Jurkat NFAT-bla M1, carbachol, beta-lactamase ratio, 5 h; at 7.69 µM (top of the series) unless noted
In short: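 Jurkat cells with NFAT-driven β-lactamase reporter and co-expressed M1 receptor, stimulated with carbachol (final 1 uM, ~EC50), compound titration, 5 h at 37 °C. CCF4 loaded 1 h at RT; 460/530 nm ratio gave %activity and AC50.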

[5] = Stat Signaling Pathway (AID 446; active = well fitted curve in either direction with a large enough effect, not every such curve was filed as active;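 also: ME-180 cervical cancer cells given 40 pM IL-6 alongside compound; SIE-controlled beta-lactamase reporter measured as 460/530 nm FRET emission ratio; % is scaled to controls: 0 for no effect and ±100 for the full control effect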); conditions: ME-180 SIE beta-lactamase reporter, IL-6 stimulated, 5 h; at 7.69 µM (top of the series) unless noted
In short: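 Screening format detects activators and inhibitors alike: ME-180 SIE-bla cells stimulated at 40 pM IL-6 for 5 hrs with compound, then dual-emission beta-lactamase read at 405 nm excitation.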

[6] = target: Glucocorticoid receptor (Homo sapiens) (UniProt P04150); test: GR-GFP Redistribution (AID 450;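 active = compounds whose dose series gives a full or clear partial fitted curve of increased nuclear translocation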; also: potency is read from the fitted curve at half-maximal effect); conditions: U2OS GR-GFP nuclear translocation, laser cytometry, 2 h
[7] = target: Glucocorticoid receptor (Homo sapiens) (UniProt P04150); test: GR-EFC Redistribution (AID 451; calls by dose curve; also: potency is read from the fitted curve at half-maximal effect); conditions: CHO-K1 GR-EFC translocation, beta-gal luminescence, 2 h
In short: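 CHO-K1 cells expressing nuclear EA and GR-ED fragments of b-gal; compounds titrated up to 46 uM final, 2 h at 37 C. GR nuclear translocation read as complemented b-gal luminescence after 1 h RT detection.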

[8] = target: Mitogen-activated protein kinase 10 (Mus musculus) (UniProt Q61831); test: JNK3 AlphaScreen Assay (AID 530; active = well fitted curve in either direction with a large enough effect, not every such curve was filed as active;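 also: kinase came from lysate of stimulated human HepG2 cells; signal reports phosphorylation of biotinylated GST-cJun 1-79 at Ser73 with 10 µM ATP; % is scaled to controls: 0 for no effect and ±100 for the full control effect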); conditions: JNK3 lysate, c-Jun phosphorylation; series mostly up to 57.1 µM
In short: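 qHTS format: compounds tested as titrations against IL-1beta/TNF-alpha-activated HepG2 lysate JNK3 with biotin-GST-cJun substrate and 10 uM ATP at room temperature. Loss of anti-phospho-cJun AlphaScreen signal indicates inhibition.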

[9] = target: Cytochrome P450 3A4 (Homo sapiens) (UniProt P08684); test: qHTS Assay for Inhibitors and Substrates of Cytochrome P450 3A4 (AID 884); conditions: recombinant CYP3A4, Luciferin-PPXE luminescence; series mostly up to 57.1 µM; also: potency is read from the fitted curve at half-maximal effect; nearly all actives have a fitted effect of over 50% in size
In short: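 20 nM human CYP3A4 with 25 uM Luciferin-PPXE (at KM) in 200 mM KPO4, preincubated 10 min with compound; NADPH regeneration started a 60 min RT reaction. Luciferin detected by luminescence, normalized to 57 uM ketoconazole as full inhibition.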

[10] = target: Cytochrome P450 3A4 (Homo sapiens) (UniProt P08684); test: qHTS Assay for Activators of Cytochrome P450 3A4 (AID 885); conditions: recombinant CYP3A4, Luciferin-PPXE luminescence, 60 min; series mostly up to 57.1 µM; also: nearly all actives have a fitted effect of over 65% in size
In short: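 Steps: enzyme/substrate mix dispensed; compound added, 10 min RT; NADPH regeneration solution added, 60 min RT; luciferin detection buffer stops reaction; 20 min later luminescence measured.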

[11] = target: Cytochrome P450 2C19 (Homo sapiens) (UniProt P33261); test: qHTS Assay for Inhibitors and Substrates of Cytochrome P450 2C19 (AID 899); conditions: recombinant CYP2C19, luciferin-H EGE luminescence; series mostly up to 57.1 µM; also: potency is read from the fitted curve at half-maximal effect; nearly all actives have a fitted effect of over 60% in size
In short: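 Luminescent read-out of luciferin formed from Luciferin-H EGE (10uM, equal to KM). Enzyme 5nM in 50mM KPO4; compound added, 10 min at 37C, then NADPH regenerating system for 60 min at 37C. Full inhibition defined by 57uM ketoconazole.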

[12] = qHTS Assay for Lipid Storage Modulators (AID 1519; calls by dose curve); conditions: Drosophila S3 cells, BODIPY lipid droplet/cell ratio, laser cytometry, cells loaded with oleic acid; for activity change, negative = inhibition: at 57.5 µM (top of the series)
In short: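 Cells seeded at 5,000 per well were treated with compounds over a concentration series and loaded with oleic acid (400 uM, as added). Lipid droplet fluorescence (488 nm excitation, 500-530 nm channel) was read by laser-scanning cytometry and normalized to 20 uM Triacsin C.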

[13] = target: Dual specificity protein kinase CLK4 (Homo sapiens) (UniProt Q9HAZ1); test: qHTS Assay for Inhibitors of CDC-like Kinase 4 (Kinase-Glo Assay) (AID 1770); conditions: recombinant Clk4, Kinase-Glo ATP depletion luminescence; series mostly up to 66.7 µM; also: potency is read from the fitted curve at half-maximal effect; nearly all actives have a fitted effect of over 65% in size
In short: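 Clk4 25 nM, RS peptide 100 uM, ATP 1 uM, pH 7.5 Tris, 10 mM MgCl2, 2.5 mM DTT; 4.5 h RT; ATP depletion read by Kinase-Glo luminescence.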

[14] = target: Dual specificity protein kinase CLK4 (Homo sapiens) (UniProt Q9HAZ1); test: qHTS Assay for Inhibitors of CDC-like Kinase 4 (ADP-Glo Assay) (AID 1771); conditions: recombinant CLK4, ADP-Glo luminescence; series mostly up to 80 µM; also: potency is read from the fitted curve at half-maximal effect; nearly all actives have a fitted effect of over 70% in size
In short: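 Kinase reaction: Clk4 at 25 nM, RS repeat peptide substrate at 100 uM, ATP at 1 uM, 1 hr, room temperature. Product ADP detected as luciferase signal via ADP-Glo.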

[15] = target: Rap guanine nucleotide exchange factor 3 (Homo sapiens) (UniProt O95398); test: Confirmatory qHTS for antagonist of cAMP-regulated guanine nucleotide exchange factor 3 (EPAC1) (AID 1645880); conditions: EPAC1 Rap1B-BODIPY-GDP exchange, fluorescence; series mostly up to 115 µM;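 also: plate controls were DMSO only for no effect and full effect of the ATA control for full effect; nearly all actives have a fitted effect of over 55% in size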
In short: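 Nucleotide exchange uses 100 nM EPAC1, 250 nM RAP1B-BODIPY-GDP and 50 uM GDP, with compounds in a concentration-titration series. After 5 min at room temperature, fluorescence (480 nm ex/540 nm em) is read every 5 min for 30 min. Data are normalized to control ATA and DMSO.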

[16] = target: Rap guanine nucleotide exchange factor 3 (Homo sapiens) (UniProt O95398); test: Confirmatory qHTS for agonist of cAMP-regulated guanine nucleotide exchange factor 3 (EPAC1) (AID 1645881); conditions: EPAC1 Rap1B BODIPY-GDP exchange fluorescence; series mostly up to 154 µM;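 also: EPAC1 catalysed release of BODIPY-GDP from Rap1B seen as fluorescence loss; 100% = effect of cAMP agonist control; nearly all actives have a fitted effect of over 75% in size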
[17] = target: Rap guanine nucleotide exchange factor 4 (Homo sapiens) (UniProt Q8WZA2); test: Confirmatory qHTS for agonist of cAMP-regulated guanine nucleotide exchange factor 4 (EPAC2) (AID 1645884); conditions: EPAC2 GEF activity, Rap1B-BODIPY-GDP fluorescence; series mostly up to 154 µM;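 also: nucleotide exchange releases bodipy-GDP from Rap1 and this lowers its fluorescence; % is scaled to controls: 0 for no effect and ±100 for the full control effect; nearly all actives have a fitted effect of over 65% in size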
[18] = target: Rap guanine nucleotide exchange factor 4 (Homo sapiens) (UniProt Q8WZA2); test: Confirmatory qHTS for antagonist of cAMP-regulated guanine nucleotide exchange factor 4 (EPAC2) (AID 1645885); conditions: EPAC2 Rap1B-BODIPY-GDP exchange fluorescence, biochemical; series mostly up to 114 µM; also: % is scaled to controls: 0 for no effect and ±100 for the full control effect; nearly all actives have a fitted effect of over 25% in size
[19] = target: DNA dC->dU-editing enzyme APOBEC-3G (Homo sapiens) (UniProt Q9HC16); test: qHTS for inhibitors of Vif-A3G interactions: Validation (AID 588379); conditions: Vif-A3G protein interaction assay; series mostly up to 46.1 µM; also: 0% is about no effect
In short: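 HeLa cells stably expressing Vif and A3G-eYFP, 700 cells/well, incubated overnight at 37 deg C, then exposed to compound overnight at 37 deg C. Inhibition of Vif-mediated degradation read as increased yellow fluorescence (Ex 488/Em 500-530) by laser-scanning cytometry.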

[20] = Primary qHTS for small molecule stabilizers of the endoplasmic reticulum resident proteome: Secreted ER Calcium Modulated Protein (SERCaMP) assay (AID 1508630); conditions: SH-SY5Y GLuc-SERCaMP (Gaussia luciferase released on ER calcium loss) secretion, thapsigargin, luminescence; series mostly up to 38.4 µM; also: % is scaled to controls: 0 for no effect and ±100 for the full control effect
In short: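 GLuc-SERCaMP-expressing SH-SY5Y cells, pretreated 16 h with compound, are challenged with thapsigargin to empty ER calcium stores; after 4 h, coelenterazine is added directly to the medium and luminescence is imaged.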

[21] = target: Ubiquitin carboxyl-terminal hydrolase 1 (Homo sapiens) (UniProt O94782); test: Inhibitors of USP1/UAF1: Pilot qHTS (AID 504865); conditions: purified USP1/UAF1, Ub-rhodamine cleavage fluorescence; series mostly up to 54.9 µM;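 also: rhodamine fluorescence freed from ubiquitin-rhodamine substrate followed over time; top concentration of the series differs between compounds; % is scaled to controls: 0 for no effect and ±100 for the full control effect; nearly all actives have a fitted effect of over 35% in size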
In short: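 Enzyme-free wells gave the negative control, while test wells held 1nM USP1/UAF1 preincubated with compound for 15 min at room temperature. Ub-Rho at 150nM final started the reaction, and fluorescence at 480/540 nm was recorded kinetically.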

[22] = target: 3',5'-cyclic-AMP phosphodiesterase 4B (Homo sapiens) (UniProt Q07343); test: qHTS Assay for Inhibitors of PDE-IV (AID 607; active = well fitted activation curve with a large enough effect in the main read-out, with a control signal flat, not every such curve was filed as active; also: % of control where 0% means no effect); conditions: HEK293 ACTOne CNG channel cells, membrane potential fluorescence; series mostly up to 22.9 µM
In short: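 The readout is membrane depolarisation from a cAMP-sensing CNG channel, detected with a potential dye at ex 535/em 590. Cells were HEK293-derived (endogenous PDE-IV) at 1000 cells/well, titrated up to 22.9 uM final.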

[23] = Confirmation and Secondary Assay for Modulators of Hemoglobin Beta Chain Splicing at IVS2 654 locus (AID 910); conditions: HeLa EGFP-654 splicing reporter, GFP fluorescence, 48 h; series mostly up to 38.3 µM;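 also: HeLa cells stably carrying EGFP split by mutant beta-globin IVS2-654 intron; % of control where 0% means no effect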
In short: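 HeLa cells stably expressing EGFP interrupted by β-globin IVS2-654 intron, seeded overnight in Opti-MEM/2% FCS, then treated 2 days at 37 °C. Restored splicing read as total peak GFP intensity per well by laser scanning cytometry (488 nm excitation, 500–520 nm emission); 500 nM antisense PNA as control.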

[24] = Confirmation and Secondary Assay for Modulators of Hemoglobin Beta Chain Splicing at IVS2 705 locus (AID 930); conditions: HeLa EGFP-705 splicing reporter, GFP fluorescence, 48 h; series mostly up to 38.3 µM;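 also: HeLa cells stably expressing the EGFP-705 splicing reporter; GFP fluorescence per well restored by corrected splicing of the IVS2-705 intron in EGFP; % of control where 0% means no effect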
In short: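 Per-well GFP, captured at 1 x 8 µm resolution with 488 nm excitation, served as the read-out for HeLa EGFP-705 cells incubated 2 days with test compound versus DMSO.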

[25] = measured here: cell count channel max response
[26] = measured here: lipid channel max response

Chain of Glucocorticoid receptor (Homo sapiens) (P04150 whole entry, looked up, the tested form may be a part): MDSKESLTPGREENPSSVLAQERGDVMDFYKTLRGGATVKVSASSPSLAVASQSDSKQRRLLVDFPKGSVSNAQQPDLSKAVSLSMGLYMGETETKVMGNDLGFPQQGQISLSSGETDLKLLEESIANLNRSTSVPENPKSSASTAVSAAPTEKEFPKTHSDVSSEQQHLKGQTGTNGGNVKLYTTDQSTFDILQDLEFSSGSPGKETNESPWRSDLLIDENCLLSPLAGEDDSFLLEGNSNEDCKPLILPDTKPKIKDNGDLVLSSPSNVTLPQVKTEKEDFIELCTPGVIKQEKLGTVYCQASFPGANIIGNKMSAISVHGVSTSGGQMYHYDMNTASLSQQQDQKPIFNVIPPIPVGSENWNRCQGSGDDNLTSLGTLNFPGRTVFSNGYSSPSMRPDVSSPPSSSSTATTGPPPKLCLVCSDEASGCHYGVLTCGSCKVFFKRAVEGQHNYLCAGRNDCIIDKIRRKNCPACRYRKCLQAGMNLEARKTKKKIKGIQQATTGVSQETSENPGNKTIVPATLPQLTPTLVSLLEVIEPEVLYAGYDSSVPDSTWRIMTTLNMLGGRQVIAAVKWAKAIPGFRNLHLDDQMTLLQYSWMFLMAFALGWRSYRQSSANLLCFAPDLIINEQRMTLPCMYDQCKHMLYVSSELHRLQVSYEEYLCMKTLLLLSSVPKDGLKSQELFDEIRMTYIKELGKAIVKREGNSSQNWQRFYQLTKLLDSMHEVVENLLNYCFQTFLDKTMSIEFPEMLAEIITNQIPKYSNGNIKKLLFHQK
Chain of Cytochrome P450 3A4 (Homo sapiens) (P08684 whole entry, looked up): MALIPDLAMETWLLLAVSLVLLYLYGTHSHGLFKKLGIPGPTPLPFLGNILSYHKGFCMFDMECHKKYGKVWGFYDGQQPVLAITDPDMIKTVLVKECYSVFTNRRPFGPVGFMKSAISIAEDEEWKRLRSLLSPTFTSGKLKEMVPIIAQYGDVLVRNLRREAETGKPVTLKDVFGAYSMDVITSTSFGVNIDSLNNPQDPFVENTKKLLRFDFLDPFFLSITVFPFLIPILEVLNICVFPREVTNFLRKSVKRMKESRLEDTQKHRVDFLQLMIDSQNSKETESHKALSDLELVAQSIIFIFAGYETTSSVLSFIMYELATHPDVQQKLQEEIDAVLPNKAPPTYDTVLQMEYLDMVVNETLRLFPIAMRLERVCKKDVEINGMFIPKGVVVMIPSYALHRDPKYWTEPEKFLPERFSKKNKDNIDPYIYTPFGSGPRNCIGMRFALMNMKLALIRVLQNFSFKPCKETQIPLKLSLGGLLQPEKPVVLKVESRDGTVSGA
Chain of Dual specificity protein kinase CLK4 (Homo sapiens) (Q9HAZ1 whole entry, looked up): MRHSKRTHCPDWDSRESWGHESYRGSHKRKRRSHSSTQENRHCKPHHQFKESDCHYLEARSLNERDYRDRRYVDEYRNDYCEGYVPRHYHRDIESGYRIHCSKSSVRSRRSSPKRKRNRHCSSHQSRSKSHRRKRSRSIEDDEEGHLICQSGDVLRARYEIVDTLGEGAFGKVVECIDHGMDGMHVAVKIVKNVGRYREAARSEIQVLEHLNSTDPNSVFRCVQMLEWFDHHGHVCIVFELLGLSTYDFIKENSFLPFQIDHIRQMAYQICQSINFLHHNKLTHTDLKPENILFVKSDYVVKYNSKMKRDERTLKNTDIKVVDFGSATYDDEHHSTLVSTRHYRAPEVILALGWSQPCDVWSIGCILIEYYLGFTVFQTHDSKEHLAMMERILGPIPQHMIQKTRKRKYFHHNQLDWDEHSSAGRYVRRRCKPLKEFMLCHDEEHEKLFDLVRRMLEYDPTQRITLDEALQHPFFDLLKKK
Chain of Cytochrome P450 1A2 (Homo sapiens) (P05177 whole entry, looked up): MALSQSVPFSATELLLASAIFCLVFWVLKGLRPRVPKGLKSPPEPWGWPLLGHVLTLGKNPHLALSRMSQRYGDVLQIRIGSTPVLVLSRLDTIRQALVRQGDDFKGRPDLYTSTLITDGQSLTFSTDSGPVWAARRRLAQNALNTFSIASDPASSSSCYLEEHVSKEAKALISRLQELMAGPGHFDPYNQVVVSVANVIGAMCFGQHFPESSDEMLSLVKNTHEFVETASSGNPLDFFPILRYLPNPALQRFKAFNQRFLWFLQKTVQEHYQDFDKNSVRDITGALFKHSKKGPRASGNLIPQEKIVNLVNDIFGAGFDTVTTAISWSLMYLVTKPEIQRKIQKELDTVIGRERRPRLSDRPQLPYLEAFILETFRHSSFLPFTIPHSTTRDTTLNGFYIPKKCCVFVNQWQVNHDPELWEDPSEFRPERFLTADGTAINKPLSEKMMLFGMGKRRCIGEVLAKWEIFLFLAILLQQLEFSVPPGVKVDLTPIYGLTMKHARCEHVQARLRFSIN
Chain of Rap guanine nucleotide exchange factor 3 (Homo sapiens) (O95398 whole entry, looked up): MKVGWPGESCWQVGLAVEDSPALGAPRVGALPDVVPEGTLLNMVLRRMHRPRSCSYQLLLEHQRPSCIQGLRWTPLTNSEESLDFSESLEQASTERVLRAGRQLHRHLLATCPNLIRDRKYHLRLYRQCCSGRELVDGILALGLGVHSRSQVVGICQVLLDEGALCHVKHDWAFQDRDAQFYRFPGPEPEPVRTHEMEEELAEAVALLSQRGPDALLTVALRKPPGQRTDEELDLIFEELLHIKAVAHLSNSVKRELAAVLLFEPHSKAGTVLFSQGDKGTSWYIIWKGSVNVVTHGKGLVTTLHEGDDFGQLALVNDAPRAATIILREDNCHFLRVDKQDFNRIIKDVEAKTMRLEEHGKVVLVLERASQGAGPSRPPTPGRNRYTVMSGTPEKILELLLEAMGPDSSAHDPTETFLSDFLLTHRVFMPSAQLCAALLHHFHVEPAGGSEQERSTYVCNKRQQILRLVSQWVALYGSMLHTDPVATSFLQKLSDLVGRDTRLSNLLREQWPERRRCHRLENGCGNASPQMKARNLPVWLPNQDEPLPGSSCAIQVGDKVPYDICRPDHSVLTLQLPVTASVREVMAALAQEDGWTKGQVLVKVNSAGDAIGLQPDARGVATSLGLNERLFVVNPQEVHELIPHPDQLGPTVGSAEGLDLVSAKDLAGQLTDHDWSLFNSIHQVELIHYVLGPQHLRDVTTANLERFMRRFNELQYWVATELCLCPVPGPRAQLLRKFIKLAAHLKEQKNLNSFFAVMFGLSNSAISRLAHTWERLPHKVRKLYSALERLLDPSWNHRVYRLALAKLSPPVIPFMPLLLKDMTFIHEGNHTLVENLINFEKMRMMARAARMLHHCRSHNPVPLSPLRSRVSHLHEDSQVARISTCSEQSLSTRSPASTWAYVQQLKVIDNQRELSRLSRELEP
Chain of Rap guanine nucleotide exchange factor 4 (Homo sapiens) (Q8WZA2 whole entry, looked up): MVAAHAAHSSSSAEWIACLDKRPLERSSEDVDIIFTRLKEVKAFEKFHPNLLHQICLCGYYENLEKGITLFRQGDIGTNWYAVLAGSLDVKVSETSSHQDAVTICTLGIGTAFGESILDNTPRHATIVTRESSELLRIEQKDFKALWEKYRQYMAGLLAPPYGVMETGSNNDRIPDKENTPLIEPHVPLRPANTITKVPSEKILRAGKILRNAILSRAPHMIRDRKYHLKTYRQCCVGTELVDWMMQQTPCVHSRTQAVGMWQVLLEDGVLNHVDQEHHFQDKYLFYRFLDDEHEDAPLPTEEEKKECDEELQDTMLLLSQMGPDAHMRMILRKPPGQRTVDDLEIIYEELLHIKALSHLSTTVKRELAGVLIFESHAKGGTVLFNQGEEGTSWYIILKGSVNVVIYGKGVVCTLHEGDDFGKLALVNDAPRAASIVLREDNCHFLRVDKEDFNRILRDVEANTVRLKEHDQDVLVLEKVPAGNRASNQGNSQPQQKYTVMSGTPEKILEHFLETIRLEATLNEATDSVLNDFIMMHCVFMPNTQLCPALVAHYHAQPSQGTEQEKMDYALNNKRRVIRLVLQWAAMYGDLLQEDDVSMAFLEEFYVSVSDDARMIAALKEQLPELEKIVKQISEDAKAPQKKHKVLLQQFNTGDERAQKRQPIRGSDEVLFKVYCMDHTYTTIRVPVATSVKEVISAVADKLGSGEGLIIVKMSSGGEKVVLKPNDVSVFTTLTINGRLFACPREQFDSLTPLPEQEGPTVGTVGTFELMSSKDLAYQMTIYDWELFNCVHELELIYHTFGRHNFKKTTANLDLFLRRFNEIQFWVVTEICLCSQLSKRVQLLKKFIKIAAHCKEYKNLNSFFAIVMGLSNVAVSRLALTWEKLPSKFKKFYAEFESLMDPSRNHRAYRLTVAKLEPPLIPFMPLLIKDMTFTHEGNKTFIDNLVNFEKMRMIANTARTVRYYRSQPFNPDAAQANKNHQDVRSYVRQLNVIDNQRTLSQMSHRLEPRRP
Chain of Lysosomal acid glucosylceramidase (Homo sapiens) (P04062 whole entry, looked up): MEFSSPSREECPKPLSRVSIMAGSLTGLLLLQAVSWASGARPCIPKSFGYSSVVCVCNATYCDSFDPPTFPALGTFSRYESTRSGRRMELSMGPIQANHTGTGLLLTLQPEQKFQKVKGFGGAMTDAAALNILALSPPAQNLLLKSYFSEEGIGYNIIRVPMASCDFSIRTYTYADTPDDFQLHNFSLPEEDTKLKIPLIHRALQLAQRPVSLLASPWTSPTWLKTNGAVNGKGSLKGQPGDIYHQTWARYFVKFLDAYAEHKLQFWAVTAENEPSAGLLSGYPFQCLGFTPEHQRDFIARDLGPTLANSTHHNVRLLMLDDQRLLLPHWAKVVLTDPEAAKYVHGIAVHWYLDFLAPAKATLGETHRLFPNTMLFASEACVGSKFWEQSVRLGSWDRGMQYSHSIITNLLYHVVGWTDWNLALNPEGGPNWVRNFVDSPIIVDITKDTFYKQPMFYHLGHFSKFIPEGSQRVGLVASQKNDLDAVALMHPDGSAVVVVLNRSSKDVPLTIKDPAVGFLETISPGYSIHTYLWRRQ

Cc1ccccc1-c1ccc2ncnc(N(C)C)c2c1
inactive: Potency [1] > 11.4 µM | activity change, negative = inhibition [2] 13.7% | activity change, negative = inhibition [4] 7.63% | activity, negative = inhibition [5] -4.62% | Potency [6] > 46 µM | Potency [7] > 46 µM | Potency [8] | Potency [10] | activity change, negative = inhibition [12] 1.72% | Potency [15] | Potency [16] | Potency [17] | Potency [18]
active: Potency [3] 0.631 µM | Potency [9] 3.16 µM | Potency [11] 7.94 µM | Potency [13] 15.8 µM | Potency [14] 28.2 µM
-3.73%: max response [12, 26]
-2.12%: max response [12, 25]

CCCC[P+](CCCC)(CCCC)Cc1ccc(NC(=O)[C@@H](Cc2ccc3ccccc3c2)NC(=NC2CCCCC2)NC2CCCCC2)cc1
inactive: Potency [6] > 46 µM | Potency [7] > 46 µM | Potency [10] | outcome [19] | outcome [20]
active: Potency [3] 31.6 µM

COc1ccccc1CNc1ncnc2ccc(-c3ccccc3C#N)cc12
16.4%: max response [12, 25]
inactive: Potency [1] > 11.4 µM | activity change, negative = inhibition [2] -13.9% | activity change, negative = inhibition [4] 1.75% | activity, negative = inhibition [5] -23% | Potency [6] > 46 µM | Potency [7] > 46 µM | Potency [8] | Potency [10] | activity change, negative = inhibition [12] -1.18% | Potency [21] | Potency [15] | Potency [16] | Potency [17] | Potency [18]
14.7%: max response [12, 26]
active: Potency [3] 1.26 µM | Potency [9] 3.98 µM | Potency [11] 7.94 µM | Potency [13] 6.31 µM | Potency [14] 7.94 µM

O=C(c1cnccn1)N1CCC2(CCCN(Cc3ccncc3)C2)CC1
inactive: activity change, negative = inhibition [2] -12.8% | activity, negative = inhibition [5] 6.38% | Potency [7] > 46 µM | Potency [8] | Potency [22] | outcome [20]

CC(=O)Oc1ccc2c(c1)CCC1C2CC[C@]2(C)C(OC(C)=O)CCC12 (some centres not stated)
inactive: Potency [23] | outcome [24] | activity change, negative = inhibition [12] -2.53% | Potency [15] | Potency [16] | Potency [17] | Potency [18]
4%: max response [12, 25]
4.34%: max response [12, 26]
